In the experiment the test system is MDA-MB-468 breast. Kind of experiment: NCI-60 one-dose screen, 48 h (100 = growth as untreated, 0 = no growth, -100 = all killed). Particulars: 10 µM unless noted.

The panel holds about 83,000 compounds, 20% with a hit somewhere; the sample as a whole holds those more often.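 In brief: 96-well plates, 48 h treatment, single concentration, percent growth endpoint.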 The source made the active and inactive calls. How the source made its calls: active means growth percent below 10; inactive means the rest.

Regarding `COc1ccc(/C=C(\C(=O)NCc2cccnc2)S(=O)(=O)c2ccccc2)cc1OC`, the growth was 1.86% (active).

Consider `CC(=O)N[C@@H](CCC(N)=O)C(=O)O`, for which the growth is 108% (inactive).

Regarding `Cl.Fc1c[c-]c(-c2ccccn2)c(F)c1.[Pt].c1ccc([PH+](c2ccccc2)c2ccccc2[PH+](c2ccccc2)c2ccccc2)cc1`, the growth was -85.8% (active). On to `C=C(C)[C@@H]1CC[C@]2(CO)CC[C@]3(C)[C@H](CC[C@@H]4[C@@]5(C)CCCNC(C)(C)[C@@H]5CC[C@]43C)[C@@H]12`, for which the growth was 11.7% (inactive). In the case of `COc1cc(-c2nc(NC(C)=O)sc2-c2ccnc(NCCNS(=O)(=O)c3ccccc3)n2)ccc1Cl`, the growth is 20.8% (inactive). Next, `NNc1nc(-c2cccnc2)nc2c1sc(=S)n2-c1ccccc1`: 115% (inactive); `O=C(NNc1nc2cc(F)c(F)cc2n2cccc12)c1cccnn1`: -11.1% (active).

In the case of `CCCCN(CCCC)C(=O)[C@H](CC)[C@@H]1CC[C@@H](C)[C@@H]([C@H](C)[C@@H](O)[C@@H](C)C(=O)[C@H](CC)C2O[C@]3(C=C[C@@H](O)[C@]4(CC[C@@](C)([C@H]5CC[C@](O)(CC)[C@H](C)O5)O4)O3)[C@H](C)C[C@@H]2C)O1` (stereo not given in full), the growth is -22.1% (active). Take `CN1CCN(CC#CCn2c3c(c4ccccc42)C[C@]2(C)[C@H]4CC[C@@H]5[C@H]6[C@H]7OC(=O)[C@@]6(CCC7(C)C)CC[C@@]5(C)[C@]4(C)CC[C@H]2C3(C)C)CC1`: the growth is 93.9% (inactive). For `COc1ccc(-c2nc3cc(Cl)c(Cl)cc3n2CC(=O)N=Nc2c(O)[nH]c3ccc(Br)cc23)cc1`, the growth was -71% (active).

These data come from PubChem BioAssay (NCI).
